HePTP inh: inhibitors of human HePTP phosphatase, primary screen, biochemical, absorbance, leukemia target; recombinant HePTP phosphatase activity, OD absorbance; inhibition, % at 20 µM; actives 0.64% (n = 110,000); AID 521, 2006; in the data active = inhibition above about 50%;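 also: plate controls were vehicle for no effect and reference inhibitor for full effect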
Candida biofilm: clotrimazole potentiators killing Candida biofilms, primary screen, with clotrimazole, Alamar Blue; actives 0.14% (n = 85,000); AID 834, 2007; inhibition, % at 6 µM; C. albicans biofilm + clotrimazole;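 active = inhibition above 20%; inactive = inhibition below 20%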;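 also: preformed 24 hr biofilms exposed to compound for 48 hr; 0% = biofilm without compound and 100% = blank killed by clotrimazole plus chlorhexidine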
D1 allo mod: D1 CRE-luciferase signal change, two-sided – cell-based, HEK293 D1, dopamine EC30, D1 allosteric modulator project, primary screen; dopamine EC30 potentiation; actives deviate in either direction; actives 5.9% (n = 58,000); B-score at 10 µM;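 active = luminescence count or its row- and column-corrected plate score outside the 99.7% band of the plate's sample wells, on either side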
DAT uptake mod: changed hDAT dopamine uptake under cocaine IC80, either direction, primary screen, cocaine antagonist project, cell-based, LLC-PK1 hDAT, [14C]-dopamine uptake, MLSMR. Sodium-dependent dopamine transporter (Homo sapiens), Q01959. LLC-PK1 hDAT cells, [14C]-dopamine uptake with cocaine IC80; actives deviate in either direction. B-score at 10 µM. actives 1.3% (n = 110,000). AID 449768, 2010;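 active = Z score or B-score, a plate-position-corrected score, falls beyond the plate's 99.7% confidence bounds, in either direction; inactive = both scores lie inside the 99.7% bounds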;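 also: scored against the spread of the other compound wells on the same plate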
PLAP act: PLAP enzyme activators, biochemical, luminescence, HTS. Alkaline phosphatase, placental type (Homo sapiens), P05187. purified PLAP enzyme, luminescent substrate read-out; stronger effect = higher value. activation fold at 20 µM. actives 1.2% (n = 96,000). AID 696, 2007; in the data active = activation fold above about 2
Target sequence (P05187 whole entry, looked up): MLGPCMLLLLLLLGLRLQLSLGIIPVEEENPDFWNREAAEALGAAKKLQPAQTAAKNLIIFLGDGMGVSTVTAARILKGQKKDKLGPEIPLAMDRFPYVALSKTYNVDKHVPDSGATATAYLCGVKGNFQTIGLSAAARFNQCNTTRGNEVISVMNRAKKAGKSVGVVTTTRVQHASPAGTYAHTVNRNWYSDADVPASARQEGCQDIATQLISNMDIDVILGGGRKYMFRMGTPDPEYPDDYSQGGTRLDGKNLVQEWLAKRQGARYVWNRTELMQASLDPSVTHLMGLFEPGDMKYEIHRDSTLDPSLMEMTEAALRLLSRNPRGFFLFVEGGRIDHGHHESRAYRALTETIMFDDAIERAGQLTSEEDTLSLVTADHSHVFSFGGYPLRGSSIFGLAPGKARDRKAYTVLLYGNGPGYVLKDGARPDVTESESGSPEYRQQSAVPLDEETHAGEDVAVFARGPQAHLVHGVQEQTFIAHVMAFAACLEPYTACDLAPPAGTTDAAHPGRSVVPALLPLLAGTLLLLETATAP
TNAP act mid DEA: human TNAP enzyme activators, primary screen, biochemical, luminescent, intermediate phosphate acceptor level. 64,000 tested, under 10 active. purified TNAP, CDP-star luminescence, 100 mM DEA, 30 min; stronger effect = higher value; scale: 0 levamisole-inhibited, 1 vehicle-only enzyme. activation factor at 20 µM;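 active = activation factor of at least 2 at 20 µM, relative to controls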
D1 PAM confirm: D1 receptor positive allosteric modulators, retest, confirmation, cell-based, HEK293 D1, CRE-luciferase, duplicate | luminescence at 10 µM | dopamine EC30 potentiation; stronger effect = higher value | shares compounds with D1 allo mod | actives 88% (n = 2,200);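 active = luminescence in either of two replicates above the same-plate mean plus 3 SD of the low-dose dopamine control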
D1 ag no DA: D1 receptor agonism without dopamine, confirmation, mechanism study for D1 allosteric modulator project, cell-based, HEK293 D1, CRE-luciferase, secondary assay 1 | luminescence at 10 µM | AID 646, 2007 | shares compounds with D1 allo mod | actives 0.8% (n = 1,900) | luminescence, no dopamine; stronger effect = higher value; in the data active = luminescence above about 3900
Isoprot counter: alters isoproterenol CRE-luciferase response in HEK293 cells. shares compounds with D1 allo mod. HEK293 D1 CRE-luciferase, isoproterenol EC30 counter-screen; stronger effect = higher value. luminescence at 10 µM. actives 63% (n = 2,200);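 active = luminescence in either replicate above plate mean of wells with a partly effective reference agonist dose plus 3 SD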;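 also: isoproterenol raises cAMP through native beta-adrenoceptor Gs so signal bypasses D1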
Starred values were filed as active, the others as inactive. Only a selection was taken, and hits are over-represented in it overall.

For CCc1ccc(NC(=O)COc2ccc(C)cc2C)cc1 the results were HePTP inh -2.
CCOC(=O)c1cc2c(=O)n3cccc(C)c3nc2n(CCCOC)c1=NC(=O)c1cccnc1 was read as HePTP inh 5, DAT uptake mod -0.12, PLAP act 1.3 and TNAP act mid DEA 1.
COc1ccc(Cl)cc1C(=O)CSc1nnnn1C1CCCC1 was read as HePTP inh 6, Candida biofilm 6, D1 allo mod 2.8*, DAT uptake mod -0.59, PLAP act 1.5, TNAP act mid DEA 0.8, D1 PAM confirm 6668*, D1 ag no DA 1592 and Isoprot counter 2692.
Screening Cc1ccc(C2CC(c3ccccc3C)n3nc(N)nc3N2)cc1 (stereo not drawn) returned HePTP inh 0, Candida biofilm -3, D1 allo mod 5.3*, DAT uptake mod -0.74, TNAP act mid DEA 1, D1 PAM confirm 6604, D1 ag no DA 1668 and Isoprot counter 2776.
CC(C)CCn1c(N2CCN(c3cccc(Cl)c3)CC2)nc2c1c(=O)[nH]c(=O)n2C was read as HePTP inh 8, D1 allo mod 15*, DAT uptake mod 0.059, TNAP act mid DEA 0.8, D1 PAM confirm 18092*, D1 ag no DA 1700 and Isoprot counter 6356*.
For Clc1ccc2c(Cl)c(-c3nnc(-c4ccccc4)o3)sc2c1 the results were Candida biofilm 8.
`CCOc1ccc(-c2csc(/C(C#N)=C/c3ccco3)n2)cc1` gave HePTP inh 11.
COc1ccc(-c2cc(-c3ccccc3O)[nH]n2)cc1OC was read as HePTP inh 5, Candida biofilm 11, D1 allo mod 3.4*, DAT uptake mod -0.12, PLAP act 2.8*, TNAP act mid DEA 1, D1 PAM confirm 8764*, D1 ag no DA 1644 and Isoprot counter 3764*.
`COc1ccc(Nc2ncnc3c2cnn3Cc2ccccc2)cc1OC` gave HePTP inh -2, Candida biofilm 6, D1 allo mod 5.2*, DAT uptake mod 1.8, PLAP act 1.1, TNAP act mid DEA 1, D1 PAM confirm 8056*, D1 ag no DA 1576 and Isoprot counter 4144*.
Cc1nnc2c(NC(C)C)nc3ccccc3n12 was read as HePTP inh 6, Candida biofilm -5, D1 allo mod 16*, DAT uptake mod -0.31, PLAP act 0.9, TNAP act mid DEA 0.9, D1 PAM confirm 12020*, D1 ag no DA 1592 and Isoprot counter 3848*.
For COc1ccccc1Cc1noc(-c2ccc([N+](=O)[O-])cc2)n1 the results were HePTP inh -13.
Screening c1ccc(CNc2nc3ccccc3n3cnnc23)nc1 returned HePTP inh 7, Candida biofilm 8, D1 allo mod 9.2*, DAT uptake mod -1.2, PLAP act 0.9, TNAP act mid DEA 0.9, D1 PAM confirm 13992* and Isoprot counter 3376*.
`CCOc1ccc(/C=N\N2CCN(c3ccccc3OC)CC2)cc1` gave HePTP inh 6.
`Nc1nc(-c2cccs2)c(NC(=O)c2ccccc2)s1` gave HePTP inh 4, Candida biofilm -4, D1 allo mod 6*, DAT uptake mod 1.8, PLAP act 0.9, TNAP act mid DEA 0.9, D1 PAM confirm 14100*, D1 ag no DA 1740 and Isoprot counter 3544*.
COc1ccc(N2CCN(Cc3nc4c(c(=O)n(C)c(=O)n4C)n3CCc3ccccc3)CC2)cc1 was read as HePTP inh -4, Candida biofilm 14, D1 allo mod 3.5*, DAT uptake mod -1.4, TNAP act mid DEA 0.9, D1 PAM confirm 7060, D1 ag no DA 1804 and Isoprot counter 4156*.
Screening COc1ccc(C(=O)c2coc3ccc(O)c(CN4CCCCC4)c23)cc1 returned HePTP inh 1, Candida biofilm 15, D1 allo mod -0.46, DAT uptake mod 3.5*, PLAP act 1.3 and TNAP act mid DEA 0.8.
Screening COc1ccc(CCNC(=O)c2cnc3n(c2=O)CCS3)cc1OC returned Candida biofilm -2, D1 allo mod 4.7*, DAT uptake mod 1, D1 PAM confirm 9460*, D1 ag no DA 1716 and Isoprot counter 3844*.
For Cc1cc(Cl)ccc1NS(=O)(=O)c1ccc(Cl)cc1 the results were HePTP inh 6.
`CCOC(=O)c1c(C)[nH]c(C(=O)Cn2c(=O)c3c(ncn3CC)n(Cc3ccccc3)c2=O)c1C` gave HePTP inh 10, Candida biofilm 5, D1 allo mod 13*, DAT uptake mod 0.68, TNAP act mid DEA 0.9, D1 PAM confirm 20428*, D1 ag no DA 1684 and Isoprot counter 5060*.
For O=C(COc1ccc(Cl)cc1Cl)NNC(=O)C1COc2ccccc2O1 (stereo not drawn) the results were HePTP inh 10.
Screening COc1ccc(NC(=O)CCN2C(=O)S/C(=C/c3ccc(OC)c(OC)c3)C2=O)cc1 returned HePTP inh -1.
For CCOC(=O)c1c(C)n(CC(O)c2ccc([N+](=O)[O-])cc2)c2c1cc(O)c1ccccc12 (stereo not drawn) the results were HePTP inh 5.

High-throughput results (PubChem BioAssay)
